TDP43 rescue: qHTS of TDP-43 Inhibitors; AID 652104, 2013; TDP-43 expressing yeast growth rescue, BacTiter-Glo, 24 h; Potency, µM (top dose mostly 46.1 µM), actives largely listed as activators; hit rate 1.8% among 410,000; note: nearly all actives have a fitted effect of over 50% in size
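Cell-based yeast growth screen: TDP-43 expression induced in galactose, inoculum OD600=0.02 after raffinose pregrowth to mid-log. Read-out BacTiter-Glo luminescence at 24 hr, 30 deg C; inhibition of toxicity seen as signal increase.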
ERG Ets-DNA blk: qHTS for Small Molecule Inhibitors of the ERG Ets/DNA interaction. AID 624246, 2012. hit rate 0.028% among 370,000. fluorescence polarization, His-ERG Ets domain / labelled DNA. Potency, µM (titrated, usually from 76.9 µM), most hits filed as inhibitors; active = well fitted inhibition curve with a large enough effect in the polarisation, with a control signal flat; inconclusive = small, poorly fitted or top-dose-only effect, or effect the other way, or a change in a side signal; inactive = no such curve, though single readings can be large or run the other way; the % refers to the polarisation;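 note: polarization taken with two DNA probes labelled with fluorescein and Texas red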
Target sequence (P11308 whole entry, looked up, the tested form may be a part): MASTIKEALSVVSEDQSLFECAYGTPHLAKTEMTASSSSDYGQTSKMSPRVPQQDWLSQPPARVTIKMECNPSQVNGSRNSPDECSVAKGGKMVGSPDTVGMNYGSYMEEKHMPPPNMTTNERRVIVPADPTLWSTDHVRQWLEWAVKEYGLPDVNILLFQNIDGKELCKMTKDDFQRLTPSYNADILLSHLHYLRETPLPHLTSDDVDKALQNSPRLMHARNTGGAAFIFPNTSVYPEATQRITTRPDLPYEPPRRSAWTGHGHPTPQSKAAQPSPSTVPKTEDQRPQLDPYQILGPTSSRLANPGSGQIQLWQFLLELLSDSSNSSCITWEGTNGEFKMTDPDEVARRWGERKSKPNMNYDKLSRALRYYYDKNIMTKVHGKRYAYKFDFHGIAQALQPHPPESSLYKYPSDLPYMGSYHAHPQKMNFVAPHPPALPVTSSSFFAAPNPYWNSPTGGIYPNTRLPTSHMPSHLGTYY
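His-tagged ERG Ets domain (1 uM in the protein solution; 300mM KCl, 50mM Tris-HCl, 1mM EDTA, 1mM DTT, pH 7.5) received compound, then a probe mix of 5 nM fluorescein-DNA and 100nM Texas-615-DNA. Fluorescence polarization was read for both dyes.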
FUS yeast rescue: qHTS for Suppressors of FUS Proteinopathy: Primary screen using FUS-linked yeast assay; S. cerevisiae FUS-expressing, growth rescue, OD600, 24 h; hit rate 0.24% among 390,000; Potency, µM (doses to about 76.6 µM), usual class: activators; AID 1347120, 2019; note: nearly all actives have a fitted effect of over 55% in size
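Toxicity suppression screen in FUS-yeast. Cells induced with 2% galactose, starting OD 0.005, treated 24hr at 30C with compounds at multiple final concentrations; growth by OD600.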
Abeta rescue: qHTS for compounds that reverse cellular toxicity of Amyloid beta (A-beta) peptide in yeast: Primary Screen; hit rate 0.063% among 410,000; yeast expressing A-beta42, growth rescue, OD600, 48 h; response scale: 0% DMSO, 100% iron-clioquinol control; Potency, µM (titrated, usually from 46.1 µM), most hits filed as activators; note: nearly all actives have a fitted effect of over 55% in size
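Growth rescue measured by 600 nm absorbance after 48 h yeast culture at 30 C with compound. Values normalized between DMSO and an equimolar ferric chloride plus clioquinol control.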
Mito fusion act: qHTS Assay for Small Molecule Inhibitors of Mitochondrial Division or Activators of Mitochondrial Fusion. S. cerevisiae fusion-defective mutant growth rescue, CellTiterGlo 48 h. Potency, µM (top dose mostly 46.1 µM), usual class: activators. hit rate 0.23% among 320,000; note: nearly all actives have a fitted effect of over 45% in size
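Compounds are tested for their ability to restore growth of mitochondrial fusion-defective yeast strains at non-permissive 37C in YPEG medium over 48 hours. Viability is quantified by luciferase luminescence.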
aSyn yeast inh: qHTS of alpha-syn Inhibitors. hit rate 0.14% among 370,000. Potency, µM (top dose mostly 46.1 µM), most hits filed as activators. Yeast expressing alpha-synuclein, growth rescue, BacTiter-Glo, 24 h. AID 652106, 2013; note: nearly all actives have a fitted effect of over 65% in size
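Screening used galactose-induced yeast with toxic alpha-synuclein levels, exposed to compound for 24 hr at 30 deg C. Cell growth, read with BacTiter-Glo luminescence, gave the measured signal.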
Of the large screens only hits and unclear results are named; the others gave an inactive call. Sampled rows, rich in hits. Any-hit rate of the full collection: about 2.2%. Unless noted, calls come from the whole dose curve; as a rule, active = well fitted curve in the direction sought with a large enough effect; inconclusive = small, poorly fitted or top-dose-only effect, or another doubt; inactive = no such curve, though single readings can be large; an effect the other way counts as inactive or inconclusive.

C[C@@H]1CN([C@H](C)CO)C(=O)c2cc(/C=C/c3ccccc3)cnc2O[C@H]1CN(C)C(=O)NC1CCCCC1	none (no result: ERG Ets-DNA blk, Mito fusion act)
CCOc1ccccc1NC(=S)NC(=O)C1CCCCC1	Abeta rescue 7.08µM
COc1ccc(Nc2nc(N)nc(CSC(=S)N3CCN(c4ccccc4)CC3)n2)cc1	TDP43 rescue 17.8µM, FUS yeast rescue inconclusive, Mito fusion act inconclusive
O=C(c1cc(-c2ccco2)on1)N1CCCc2ccccc21	FUS yeast rescue 35µM
CCOc1ccc2nc(SCC(=O)NC(=O)NCc3ccco3)sc2c1	none
Cc1ccc2c(c1)c(C)c(C)n2CC(O)Cn1nnc2ccccc21 (configuration not stated)	TDP43 rescue inconclusive, FUS yeast rescue inconclusive, Abeta rescue 10µM, aSyn yeast inh inconclusive
Cc1oc2cc(O)ccc2c(=O)c1-c1nncn1-c1ccccc1	ERG Ets-DNA blk 35.5µM, FUS yeast rescue inconclusive
CC(CCl)n1c(=O)c2ccccc2n1C(=O)c1ccccc1 (configuration not stated)	TDP43 rescue 11µM (no result: ERG Ets-DNA blk, Mito fusion act)
C[C@@H]1CN([C@H](C)CO)C(=O)c2c(c3ccccc3n2C)-c2ccccc2CO[C@@H]1CN(C)C(=O)Nc1ccccc1C(F)(F)F	TDP43 rescue 20µM (no result: ERG Ets-DNA blk, Mito fusion act)
COc1ccc(Cc2nn3c(-c4ccccc4OC)nnc3s2)cc1	TDP43 rescue inconclusive
COc1ccc(-n2cnc3scc(-c4ccc(OC)c(OC)c4)c3c2=O)cc1	none
CCc1c(-c2ccccc2)nc2ccccc2c1C(=O)NCCc1ccccc1	none (no result: Mito fusion act, aSyn yeast inh)
CCOC(=O)N1CCC(NC(=O)c2ccc3c(c2)N(Cc2ccccc2)C(=O)c2ccccc2S3(=O)=O)CC1	FUS yeast rescue inconclusive (no result: Mito fusion act, aSyn yeast inh)
O=C(NC1CCCC1)N1CCC(c2nc3ccc(Cl)cc3[nH]2)CC1	none (no result: TDP43 rescue, ERG Ets-DNA blk, Abeta rescue, Mito fusion act, aSyn yeast inh)
CC(=O)Nc1nc2ccc(Br)cc2s1	TDP43 rescue 13µM
Cc1nc(SCC(=O)NCc2ccc3c(c2)OCO3)c(C#N)c2c1CCCC2	TDP43 rescue inconclusive, aSyn yeast inh 18µM
CCN(C(=O)c1ccc2c(c1)N(Cc1cccc(Cl)c1)C(=O)c1ccccc1S2=O)c1ccccc1 (configuration not stated)	FUS yeast rescue 32µM (no result: Mito fusion act, aSyn yeast inh)
CC(=O)Nc1cc(C(F)(F)F)ccc1OCCOc1ccccc1	TDP43 rescue 12.6µM (no result: Mito fusion act)
Cc1ccccc1NCc1cccn1-c1nnc(N2CCOCC2)s1	aSyn yeast inh 13µM (no result: Mito fusion act)
O=C(Cn1c(-c2cccs2)cc2ccccc21)N1CCN(c2ccc(F)cc2)CC1	none (no result: Mito fusion act, aSyn yeast inh)
COc1ccc(C(=O)NC2CCCc3ccccc32)cc1 (configuration not stated)	TDP43 rescue inconclusive
O=c1[nH]c(C2CCCN(S(=O)(=O)c3ccccc3Cl)C2)nc2c1nnn2Cc1ccc2c(c1)OCCO2 (configuration not stated)	FUS yeast rescue 14.1µM (no result: Abeta rescue)
COc1ccccc1NC(=S)NC(=O)C1CC1	TDP43 rescue inconclusive (no result: FUS yeast rescue)
CC(=O)C1=CCC(c2cccc3ccccc23)N(S(=O)(=O)c2ccc(C)cc2)C1 (configuration not stated)	none (no result: ERG Ets-DNA blk, Mito fusion act)
Cc1ccc(C(=O)Nc2nc(-c3ccc([N+](=O)[O-])cc3)cs2)o1	none
COc1ccc(-c2nc3ccccc3n2Cc2ccc(Cl)cc2)cc1	TDP43 rescue 22µM (no result: Mito fusion act, aSyn yeast inh)
N/C(=N\OC(=O)c1ccc(Cl)cc1)c1ccccn1	TDP43 rescue 10µM
O=C(Nc1nccs1)c1ccc(COc2ccccc2Cl)o1	TDP43 rescue 7.1µM
N/C(=N\OC(=O)c1cc([N+](=O)[O-])ccc1Cl)c1cccnc1	TDP43 rescue 12.6µM
CN1OC[C@@H]2CN(C(=O)CCc3ccccc3)[C@H](c3ccccc3Br)C[C@@H]21	none (no result: ERG Ets-DNA blk, Mito fusion act)
CCc1nnc(NC(=S)Nc2ccccc2)s1	TDP43 rescue 13µM, Abeta rescue inconclusive
c1ccc(Nc2cccc(Nc3ccccc3)c2)cc1	TDP43 rescue inconclusive (no result: ERG Ets-DNA blk, FUS yeast rescue)
Nc1c(C(=O)Nc2ccccc2Cl)c2ccccn2c1C(=O)c1ccccc1	none (no result: Mito fusion act, aSyn yeast inh)
CC[C@]1(O)C[C@H]2CN(CCc3c([nH]c4ccccc34)[C@@](C(=O)OC)(c3cc4c(cc3OC)N(C=O)[C@H]3[C@@](O)(C(=O)OC)[C@H](OC(C)=O)[C@]5(CC)C=CCN6CC[C@]43[C@@H]65)C2)C1	none (no result: TDP43 rescue, ERG Ets-DNA blk, FUS yeast rescue, Abeta rescue, Mito fusion act)
Cc1ccc(NCc2cccn2-c2nnc(N3CCCCCC3)s2)cc1	none (no result: Mito fusion act)
COc1ccc(-n2nc(C(=O)N3CCN(c4cccc(C)c4C)CC3)c3c4ccccc4n(C)c3c2=O)cc1Cl	none (no result: Mito fusion act, aSyn yeast inh)
CCOc1ccc(C(C(=O)NC2CCCC2)N(CCCO)C(=O)c2ccc(-c3ccccc3)[nH]2)cc1 (configuration not stated)	FUS yeast rescue 35µM
C#CCOc1c(Cl)cc(/C=C2/C(=O)ON=C2C)cc1OCC	TDP43 rescue 17.8µM
N#Cc1c2n(c3c(=O)n(Cc4ccc(Cl)cc4)cnc13)CCCCC2	TDP43 rescue 20µM
CCc1nnc(NC(=O)c2ccc(S(=O)(=O)N(CC(C)C)CC(C)C)cc2)o1	TDP43 rescue inconclusive, aSyn yeast inh 22µM
CN(C)c1cccc(NC(=O)C2Cc3c(-c4ccccc4Oc4ccccc4)ccnc3O2)c1 (configuration not stated)	FUS yeast rescue 25µM (no result: ERG Ets-DNA blk, Mito fusion act)
Cc1nnc(NC(=O)c2ccc(S(=O)(=O)N(C)Cc3ccccc3)cc2)o1	TDP43 rescue 18µM, Abeta rescue inconclusive, aSyn yeast inh inconclusive
Cc1ccc(C(=O)Nc2ccccc2NC(=O)c2ccc(C)o2)o1	none
CNc1nnc(C(F)(F)F)s1	none
O=C(Nc1cccnc1)C1Cc2c(-c3ccccc3Oc3ccccc3)ccnc2O1 (configuration not stated)	TDP43 rescue 28µM (no result: ERG Ets-DNA blk, Mito fusion act)
O=[N+]([O-])c1ccc(/C=C/c2ccnc3ccccc23)c([N+](=O)[O-])c1	none (no result: TDP43 rescue, ERG Ets-DNA blk, FUS yeast rescue, Abeta rescue, Mito fusion act)
Fc1ccc(Nc2nnc(C(F)(F)F)s2)cc1	TDP43 rescue 13µM
CCC1=Nc2cc(C(=O)O)ccc2Sc2ccccc21	TDP43 rescue 20µM
COc1ccc(-c2nnc3sc(COc4ccc(C)cc4)nn23)cc1	none
Cc1onc(-c2ccccc2Cl)c1C(=O)NCCn1c(C)cc2ccccc21	ERG Ets-DNA blk 31.6µM, FUS yeast rescue inconclusive
COc1ccc(-c2nnc3sc(COc4ccccc4)nn23)cc1	TDP43 rescue 2.8µM
O=C(c1ccc(COc2ccccc2Cl)o1)N1CCN(c2ccccc2)CC1	TDP43 rescue 35µM

Source: PubChem BioAssay (National Center for Advancing Translational Sciences (NCATS))
